Abeta yeast res: restores growth of yeast expressing A-beta42 peptide; yeast expressing A-beta42, growth rescue, OD600, 48 h; response scale: 0% DMSO, 100% iron-clioquinol control; Potency, µM (doses to about 46.1 µM), usual class: activators; 410,000 compounds, 0.063% hits; AID 1347071; further: nearly all actives have a fitted effect of over 55% in size
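Yeast growth medium received pinned compounds, then yeast cells expressing toxic A-beta were added; plates incubated at 30 C for 48 hr. Growth read as absorbance at 600 nm, normalized to DMSO and equimolar FeCl3 plus clioquinol controls.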
Mito fusion act: mitochondrial division inhibition or fusion activation | S. cerevisiae fusion-defective mutant growth rescue, CellTiterGlo 48 h | Potency, µM (titrated, usually from 46.1 µM), hits mostly activators | 320,000 compounds, 0.23% hits | AID 485298; further: nearly all actives have a fitted effect of over 45% in size
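Luminescent cell viability in 1536-well qHTS format served as the measure of rescued growth in ts fusion-mutant S. cerevisiae cultured on non-fermentable YPEG for 48 hours at 37C.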
A-T KAP1 phos: potential ataxia-telangiectasia treatment. F2112 A-T fibroblasts, KAP-1 phosphorylation AlphaLISA; neocarzinostatin DNA damage 30 min before lysis. Potency, µM (series often up to 57.5 µM), most hits filed as activators. 320,000 compounds, 0.19% hits. AID 485349; further: nearly all actives have a fitted effect of over 45% in size
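hTERT-immortalized A-T patient fibroblasts (F2112), 500 cells/well in OPTI-MEM, 1% FBS, got compounds for 60 min, then NCS for 30 min at 37C. Lysates were then assayed for phospho-KAP-1 by AlphaLISA (anti-pKAP1 donor, anti-KAP1 acceptor beads), 6 hr at 25C.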
FUS suppressor: rescues growth of FUS-expressing yeast. S. cerevisiae FUS-expressing, growth rescue, OD600, 24 h. Potency, µM (doses to about 76.6 µM), actives largely listed as activators. 390,000 compounds, 0.24% hits; further: nearly all actives have a fitted effect of over 55% in size
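Steps: raffinose overnight preculture; dilution to OD 0.005 in 2% galactose minimal medium; compound addition (concentration series); 24hr at 30C, 99% humidity; absorbance read at 600 nm.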
TDP43 rescue: rescues yeast growth from TDP-43 toxicity; TDP-43 expressing yeast growth rescue, BacTiter-Glo, 24 h; Potency, µM (top dose mostly 46.1 µM), usual class: activators; 410,000 compounds, 1.8% hits; AID 652104; further: nearly all actives have a fitted effect of over 50% in size
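In this qHTS, compounds that restore growth of yeast expressing TDP-43 appear as activators. Cells (OD600=0.02, galactose medium, raffinose-pregrown) are incubated with compound 24 hr at 30 deg C and growth is quantified by BacTiter-Glo.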
aSyn rescue: alpha-synuclein toxicity inhibition in yeast | Yeast expressing alpha-synuclein, growth rescue, BacTiter-Glo, 24 h | 370,000 compounds, 0.14% hits | Potency, µM (titrated, usually from 46.1 µM), actives largely listed as activators; further: nearly all actives have a fitted effect of over 65% in size
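Screening used galactose-induced yeast with toxic alpha-synuclein levels, exposed to compound for 24 hr at 30 deg C. Cell growth, read with BacTiter-Glo luminescence, gave the measured signal.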
Of the large screens only hits and unclear results are named; the others gave an inactive call. The list is not random: actives were taken first. Their share in the collection is about 2.4%. The call rests on the fitted dose curve; in most records, active means well fitted curve in the direction sought with a large enough effect; inconclusive means small, poorly fitted or top-dose-only effect, or another doubt; inactive means no such curve, though single readings can be large; an effect the other way counts as inactive or inconclusive.

COc1ccc(-c2noc(=O)n2Cc2cc(C)ccc2C)cc1	TDP43 rescue 17.8µM
COc1ccc(-n2c(/C=C\c3ccccc3F)nc3ccccc3c2=O)c(OC)c1	Abeta yeast res inconclusive, FUS suppressor inconclusive, TDP43 rescue 35.5µM (no result: Mito fusion act, A-T KAP1 phos, aSyn rescue)
CCC(=O)c1cn(Cc2ccccc2)c2ccccc12	TDP43 rescue 8.91µM
COc1ccc(S(=O)(=O)Cc2ccc(C(=O)N3CCC4(CC3)OCCO4)o2)cc1	TDP43 rescue 2.51µM (no result: A-T KAP1 phos)
Cc1cccc(OCCNc2ncccc2[N+](=O)[O-])c1	TDP43 rescue inconclusive (no result: Mito fusion act, A-T KAP1 phos)
Clc1ccc(C(Cn2ccnc2)OCc2csc3c(Cl)cccc23)c(Cl)c1 (configuration not stated)	Mito fusion act 3.55µM, aSyn rescue inconclusive
Cn1cnc([N+](=O)[O-])c1Sc1ccc([N+](=O)[O-])cc1	TDP43 rescue 20µM
Nc1ccc(CCN2CCCC2)cc1	none
O=C(COc1ccccc1)c1cn(Cc2ccccc2)c2ccccc12	none
O=C(OCCCCN1C(=O)c2ccccc2C1=O)c1ccc(Br)o1	TDP43 rescue inconclusive
COc1ccccc1C1Nc2ccccc2-n2c(-c3ccccc3)c3c(=O)n(C)c(=O)n(C)c3c21 (configuration not stated)	TDP43 rescue inconclusive (no result: Mito fusion act, A-T KAP1 phos, aSyn rescue)
N#Cc1ccccc1Cn1cc(C(=O)C2CC2)c2ccccc21	TDP43 rescue 20µM
O=C(CNC(=O)c1ccc(Br)cc1)Nc1ccc(Br)cc1C(=O)c1ccccc1	Mito fusion act 17.8µM
CC(=O)c1c(O)cc2c3c1OC(C)(C)C1CCC(C)(CC31)O2 (configuration not stated)	TDP43 rescue inconclusive (no result: Mito fusion act, A-T KAP1 phos)
O=C(c1ccco1)c1cn(Cc2ccccc2Cl)c2ccccc12	TDP43 rescue inconclusive
CCOC(=O)C1CCN(Cc2ccc(Cl)nc2)CC1	none
Cc1cccc(-n2c(/C=C/c3cccc4ccccc34)nc3ccccc3c2=O)c1	TDP43 rescue 35.5µM (no result: Mito fusion act, A-T KAP1 phos, aSyn rescue)
CCOC(=O)C1CCCN(Cc2ccc(-c3ccccc3)cc2)C1 (configuration not stated)	A-T KAP1 phos 25.1µM
O=C1NCCOC(=O)[C@@H](Cc2ccc(F)cc2)CC/C=C/C[C@@H]1CC(=O)N(CCO)Cc1ccccc1	FUS suppressor inconclusive (no result: Mito fusion act)
COC(=O)c1sc(NC(=O)/C=C/c2ccc(OC)c(OC)c2)c(C(=O)OC)c1C	TDP43 rescue inconclusive (no result: Mito fusion act, A-T KAP1 phos, aSyn rescue)
CCN(CC)C(=O)c1ccc2c(c1)C1C(Cl)C(Sc3ccccc3[N+](=O)[O-])CC1C(C(=O)O)N2 (configuration not stated)	FUS suppressor 39.8µM
O=C(c1ccco1)c1cn(Cc2ccccc2)c2ccccc12	TDP43 rescue 22.4µM
CCC(=O)c1cn(Cc2ccccc2C#N)c2ccccc12	TDP43 rescue 25.1µM
Cc1nn(-c2nccs2)c2c1C(=O)CC(C)(C)C2Br (configuration not stated)	TDP43 rescue 14.1µM (no result: Mito fusion act, A-T KAP1 phos)
CCCCC[C@@H]1CCCCC[C@@H](O)C[C@H](O)[C@H](O)/C=C/C(=O)O1	TDP43 rescue inconclusive (no result: Mito fusion act, A-T KAP1 phos)
CC(C)Oc1cc(-n2c(=S)[nH]c3ccccc3c2=O)c(Cl)cc1Cl	TDP43 rescue 10µM
N#CSCC(=O)N1c2ccccc2CCc2ccccc21	Abeta yeast res inconclusive, TDP43 rescue 17.8µM (no result: FUS suppressor)
O=C1NC(=O)C(=Cc2ccccc2Oc2ccc(F)cc2)C(=O)N1	none
CN(C(=O)CNC(=O)OCc1ccccc1)c1ccc(Br)cc1C(=O)c1ccccc1Cl	Mito fusion act 12.6µM (no result: FUS suppressor)
CC(C)(C)C(=O)c1cn(Cc2ccccc2)c2ccccc12	TDP43 rescue 12.6µM
Nc1ccc(CCN2CCN(c3cccc(C(F)(F)F)c3)CC2)cc1	Mito fusion act 9.2µM (no result: A-T KAP1 phos)
O=C(Oc1ccc2cc(Br)ccc2c1)N1CCCCCC1	A-T KAP1 phos 35.5µM (no result: Abeta yeast res, FUS suppressor, TDP43 rescue, aSyn rescue)
O=[N+]([O-])c1ccc(C(c2ccc([N+](=O)[O-])cc2)c2ccc([N+](=O)[O-])cc2)cc1	Abeta yeast res inconclusive (no result: Mito fusion act, A-T KAP1 phos)
Cc1ccccc1CS(=O)(=O)Cc1ccc(C(=O)N2CCC3(CC2)OCCO3)o1	none
CN1C(=O)C(=Cc2ccccc2Oc2ccc(Cl)c(F)c2)C(=O)N(C)C1=O	TDP43 rescue 22.4µM
CC(=O)O[C@@]12CO[C@@H]1C[C@H](OC1OCC(O)C(O)C1O)[C@@]1(C)C(=O)[C@H](O)C3=C(C)[C@@H](OC(=O)[C@H](O)[C@@H](NC(=O)c4ccccc4)c4ccccc4)C[C@@](O)([C@@H](OC(=O)c4ccccc4)C12)C3(C)C (some centres not stated)	FUS suppressor 10µM
O=C(CNC(=O)OCc1ccccc1)Nc1ccc(Br)cc1C(=O)c1ccccc1Cl	none (no result: FUS suppressor)
O=C(c1cn(Cc2ccccc2)c2ccccc12)C1CC1	none
Cc1cccc(-n2c(/C=C/c3ccccc3O)nc3ccccc3c2=O)c1	none (no result: Mito fusion act, A-T KAP1 phos, aSyn rescue)
COc1ccccc1N=Nc1ccc(N)c(C)c1	TDP43 rescue inconclusive
Fc1ccc([C@@H]2CCNC[C@H]2COc2ccc3c(c2)OCO3)cc1	none
Cc1nc2ccccc2c(=O)n1-c1nccs1	none (no result: Mito fusion act, A-T KAP1 phos)
C[C@H]1CCCC=CC2C[C@H](O)C[C@@H]2[C@H](O)C=CC(=O)O1 (some centres not stated)	none (no result: Abeta yeast res, Mito fusion act, A-T KAP1 phos, FUS suppressor, TDP43 rescue)
C/C(=N\NC(N)=S)C12CC3CC(CC(C3)C1)C2	Abeta yeast res inconclusive, TDP43 rescue 14.1µM
NN=C1C(Cl)=C(Cl)C(Cl)=C1Cl	TDP43 rescue 17.8µM (no result: Mito fusion act, A-T KAP1 phos)
COc1cccc(N2CCN(c3c4c(nc5nncn35)CCC4)CC2)c1	TDP43 rescue inconclusive (no result: Mito fusion act, A-T KAP1 phos, aSyn rescue)
N#Cc1ccccc1Cn1cc(C(=O)c2ccco2)c2ccccc21	none
COc1ccccc1-n1c(/C=C/c2ccccc2)nc2ccccc2c1=O	none (no result: Mito fusion act, A-T KAP1 phos, aSyn rescue)
